# KCNH2 3.1 inh: KCNH2 3.1 (human) potassium channel inhibition. U2OS KCNH2 3.1, thallium flux FluxOr; active compounds read low. activity change, % (tested at about 1.8 µM). hit rate 0.95% among 340,000;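 active = maximum activity change below -70%; inconclusive = maximum activity change from -70% to -50%; inactive = maximum activity change above -50%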;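 note: thallium influx rate constant from kinetic fluorescence after stimulation buffer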
#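 Channel expression came from 3.1 mutant virus (1.77 x 10^8 /mL) applied to suspended U2OS cells for 4 h. Flux was tracked with FluxOr dye plus Red40 quencher, and kinetic rate constants normalized to controls.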
# GCN5L2 inh: blocks human GCN5L2 histone acetyltransferase; Q92830; GCN5L2 HAT assay, ThioGlo1 CoA-SH fluorescence; hit rate 0.21% among 390,000; Potency, µM (titrated, usually from 58.9 µM), for inactives: top-dose activity change, negative = inhibition, actives largely listed as inhibitors; note: potency is the fitted concentration of half-maximal effect
#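 Compounds, pin-transferred from DMSO stocks, meet 20nM GCN5L2 for 15 min before the reaction begins with H3(1-25) peptide (75uM) and acetyl-CoA (70uM). Thiol-reactive ThioGlo1 reports CoA release over 20 min at room temperature.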
# RGS4 inhibitor: human RGS4 inhibition | Transcreener GDP fluorescence polarization, RGS4-accelerated GTP hydrolysis | P49798 | hit rate 0.039% among 390,000 | Potency, µM (series often up to 114 µM), for inactives: at the top dose activity change, negative = inhibition, most hits filed as inhibitors; note: potency is the fitted concentration of half-maximal effect; nearly all actives have a fitted effect of over 75% in size
#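 MLSMR compounds (23 nl, pin-transferred) preincubated 10 min at room temperature with a 500nM (2x) first reagent, then RGS4 at 900nM (2x) plus Transcreener GDP mix added; fluorescence polarization (620/688 nm) read before and after 90 min at 30 °C.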
# PGK inhibitor: inhibitors of T. brucei phosphoglycerate kinase. P07378. PGK/GAPDH coupled, Kinase-Glo luminescence, 60 min. Potency, µM (top dose mostly 57.5 µM), for the others: at the highest dose activity change, negative = inhibition, usual class: inhibitors. hit rate 0.043% among 380,000. AID 602233; note: potency is the fitted concentration of half-maximal effect; nearly all actives have a fitted effect of over 60% in size
# Target sequence (P07378 whole entry, looked up): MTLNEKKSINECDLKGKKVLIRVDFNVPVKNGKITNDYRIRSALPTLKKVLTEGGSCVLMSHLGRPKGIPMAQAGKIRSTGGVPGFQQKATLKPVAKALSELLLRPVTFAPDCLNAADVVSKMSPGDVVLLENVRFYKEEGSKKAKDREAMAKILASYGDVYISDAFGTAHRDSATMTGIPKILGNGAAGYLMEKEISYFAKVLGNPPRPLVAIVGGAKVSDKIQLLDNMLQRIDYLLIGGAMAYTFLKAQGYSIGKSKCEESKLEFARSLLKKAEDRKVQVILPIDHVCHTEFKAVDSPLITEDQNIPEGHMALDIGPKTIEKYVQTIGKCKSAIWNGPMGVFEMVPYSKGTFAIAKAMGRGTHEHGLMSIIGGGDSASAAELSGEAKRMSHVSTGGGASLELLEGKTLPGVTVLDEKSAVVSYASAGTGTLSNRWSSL
#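 Luminescent ATP detection (Kinase-Glo Plus) follows a 60-minute room-temperature incubation, with wells lacking PGK as controls. Buffer: 100 mM TEA (pH 7.6), 5 mM MgCl2, 0.01% Tween-20. Coupling enzyme GAPDH (100 nM final) supplies unstable 1,3-BPG in-well.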
# KCNH2 WT inh: KCNH2 (human, wildtype) channel inhibition; Q12809; U2OS, BacMam KCNH2, thallium flux FluxOr; active compounds read low; activity change, % at 1.84 µM; hit rate 0.37% among 340,000; AID 720551;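 active = maximum activity change below -70%; inconclusive = maximum activity change between -70% and -50%; inactive = maximum activity change above -50%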
#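 U2OS cells transduced with wild-type KCNH2 virus are loaded with FluxOr dye for 45 min, and thallium flux is measured in kinetic reads before and after stimulation buffer. Rate constants are normalized to DMSO controls.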
# Pin1 inh: human Pin1 inhibition | Q13526 | Pin1 FP peptide displacement, HiFluor488, 10 min | Potency, µM (series often up to 115 µM), for inactives: at the highest dose activity, negative = inhibition, most hits filed as inhibitors | hit rate 0.009% among 390,000 | AID 504891; active = well fitted inhibition curve with a large enough effect in the polarisation, with a control signal flat, not every such curve was filed as active; inconclusive = small, poorly fitted or top-dose-only effect, or effect the other way, or a change in a side signal; inactive = no such curve, though single readings can be large or run the other way; the % refers to the polarisation; note: potency is the fitted concentration of half-maximal effect
# Target sequence (Q13526 whole entry, looked up): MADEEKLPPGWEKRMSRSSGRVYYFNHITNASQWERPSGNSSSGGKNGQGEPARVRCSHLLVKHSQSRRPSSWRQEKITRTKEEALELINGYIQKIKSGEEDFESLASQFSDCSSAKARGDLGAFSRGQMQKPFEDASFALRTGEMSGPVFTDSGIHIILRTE
# * = called active by the depositor; i = inactive; ? = inconclusive; . = no result given; ! = not active in a repeat; [ ] = remark or other dose. Compounds with a hit are over-represented: about 1.2% of the library has one in this group of screens. Unless noted, calls come from the whole dose curve; as a rule, active = well fitted curve in the direction sought with a large enough effect; inconclusive = small, poorly fitted or top-dose-only effect, or another doubt; inactive = no such curve, though single readings can be large; an effect the other way counts as inactive or inconclusive. % is set by controls: 0 for no effect and ±100 for the full control effect.
SMILES,KCNH2 3.1 inh,GCN5L2 inh,RGS4 inhibitor,PGK inhibitor,KCNH2 WT inh,Pin1 inh
CCCCn1c2c(c(=O)n(C)c1=O)C(c1ccc(OC)cc1)N1CCCCCC1=N2 (configuration not stated),-75*,-1%,29%,-9%,-5,?
CCc1sc(-c2cc3cccc(OC)c3oc2=O)nc1-c1cc(C)ccc1C,.,.,15%,.,.,-3%
N#CC(C#N)=C1C=CC=CN1/C(=C\c1ccco1)C(=O)c1ccc(-c2ccccc2)cc1,-85*,-9%,?,-9%,-8,5%
Cc1ccc(Nc2c([N+](=O)[O-])c(=O)oc3ccccc23)cc1C,-75*,-6%,-7%,-2%,20,-2%
Cc1ccc(NC(=O)COCc2cc(-c3cccs3)on2)cc1Cl,.,-17%,-14%,i,.,5%
CNC(=O)c1cnn2c(C)cc(C)nc12,.,.,.,.,.,0%
CCN(CC)CC(O)COc1ccccc1C(=O)CCc1ccccc1 (configuration not stated),-71*,2%,12%,-8%,25,-10%
COc1ccc(CN2CCC(n3nccc3NC(=O)CCc3ccccc3)CC2)c(C)c1C,-81*,-5%,28%,6%,0,4%
CC(C)C[C@H]1CNC(=S)N1CC1CCN(CCCCc2ccccc2)CC1,-71*,.,11%,3%,12,?
NC(=O)CCCn1c(C(=O)c2cc(Cl)c(N)c(Cl)c2)c2ccc(C(F)(F)F)cc2[n+]1[O-],-85*,-20%,-3%,2%,4,-9%
CCCn1c(N)c(C(=O)CN(C)CC(=O)Nc2ccccc2CC)c(=O)[nH]c1=O,-27,-2%,-2%,-9%,7,-3%
COc1ccc(C)cc1NC(=O)c1cc(S(=O)(=O)N2CCc3ccccc3C2)ccc1F,.,-5%,24%,i,.,33%
NC(=O)C1CCN(c2nc(-c3ccc4c(c3)CCO4)cs2)CC1,.,.,.,.,.,21%
CCn1cc(S(=O)(=O)c2ccccc2)c(=O)c2cc(F)c(N3CCCC3)cc21,.,-1%,-30%,-2%,.,3%
Cc1ccc(-n2ncc3c(=O)n(Cc4cccc(Cl)c4)cnc32)cc1C,.,-8%,4%,-7%,.,5%
Cc1ccc(NC(=O)c2ncn(CCCN(CCCn3cnc(C(=O)Nc4ccc(C)c(C)c4)n3)Cc3ccc4[nH]ccc4c3)n2)cc1C,-77*,.,-20%,i,-91*,21%
O=C(Cc1ccccc1)Nc1c(C(=O)N2CCN(c3ccc(F)cc3)CC2)oc2ccccc12,.,-14%,-8%,-10%,.,-3%
Cc1cc(N2CCN(c3nc4ccccc4s3)CC2)n2ncnc2n1,-72*,?,9%,i,21,-8%
O=C(Nc1ccc(N2CCN(C(=O)c3ccco3)CC2)c(Cl)c1)c1cc2ccccc2o1,-113*,-22%,-7%,-4%,-24,4%
Cc1ccc(CN2CCN(CC(=O)N=Nc3c(O)[nH]c4ccccc34)CC2)cc1,-72*,-5%,-11%,0%,?,-1%
CC(COc1ccccc1)N1CCC(CO)(CCc2ccccc2)CC1 (configuration not stated),-101*,7%,-17%,-1%,?,5%
COc1ccccc1CNC1CCN(Cc2ccccc2)CC1,-3,-1%,22%,-1%,17,1%
Cc1cc(C)cc(NC(=S)Nc2cccc3cnccc23)c1,-2,-3%,?,i,-228*,2%
NC(=O)CC(NC(=O)Cc1ccc(Br)cc1)c1ccc(NC2CCC2)c([N+](=O)[O-])c1 (configuration not stated),-44,-2%,4%,-6%,4,11%
CS(=O)(=O)Nc1cccc(-c2cncnc2Nc2ccc(F)cc2)c1,.,-14%,.,.,.,.
SMILES,KCNH2 3.1 inh,GCN5L2 inh,RGS4 inhibitor,PGK inhibitor,KCNH2 WT inh,Pin1 inh
CCOc1ccc(NC(=O)CN2CCN(CC(=O)Nc3ccc(F)cc3)CC2)cc1,-89*,-27%,40%,3%,-92*,7%
O=C(Nc1ccccc1N1CCOCC1)c1ccc(Cl)nc1,-105*,?,7%,1%,2,1%
COc1ccc(NC(=O)NCCN2CCN(c3cccc(Cl)c3)CC2)cc1,-43,-2%,-13%,-3%,0,7%
COc1cccc(CC2(CO)CCCN(Cc3[nH]c4ccc(C)cc4c3C)C2)c1 (configuration not stated),-99*,-7%,27%[11.4 µM],-3%,-89*,5%
Cc1ccc(-n2ncc3c(=O)n(CC(=O)NCc4ccco4)cnc32)cc1,-10,3%,-14%,-6%,-8,-5%
O=C(CCCc1ccccc1)Nc1ccnn1C1CCN(Cc2ccc(Cl)cc2)CC1,-103*,-10%,-1%,-2%,-18,4%
COc1ccc(C)cc1NC(=O)CSc1nc(=O)n(Cc2ccccn2)c2c1CCC2,.,-2%,20%,-2%,.,-1%
Cc1ccc(C(=O)N/C(=C\c2ccc(-c3cccc([N+](=O)[O-])c3)o2)C(=O)NCCCN2CCOCC2)cc1,-186*,-12%,11%,-4%,5,9%
N=c1c(C(=O)NC2CCCCC2)cc2c(=O)n3ccccc3nc2n1CCc1ccccc1,-79*,-4%,20%,0%,?,?
COC(=O)C1Cc2c([nH]c3ccccc23)CN1C(C)=O (configuration not stated),-9,0%,19%,-1%,-1,-4%
O=C(/C=C/c1ccc(Cl)c([N+](=O)[O-])c1)Nc1cccc(NC(=O)c2ccco2)c1,-14,-8%,4%,.,.,2%
CCOC(=O)c1cccc(NC(=O)c2nn(-c3ccc(OC)cc3)c(=O)c3c2c2ccccc2n3C)c1,.,-1%,-5%,.,.,-1%
OC[C@@H](O)C(O)[C@H](O)[C@H](O)CO (some centres not stated),.,4%,.,.,.,.
COc1cccc(C(=O)N2CCCc3ccccc32)c1OC,3,.,.,-2%,-9,.
Cc1ccc(N/C(N)=N/c2nc(C)cc(N3CCCCC3)n2)c(C)c1,-97*,0%,-11%,8%,-14,4%
O=C(CCCN1C(=O)/C(=C\c2ccccc2)SC1=S)Nc1ccc(O)cc1C(=O)O,-116*,-4%,-40%,i,2,-5%
Cc1ccc(S(=O)(=O)NCC(=O)N(CC(=O)NCC2CCCO2)Cc2ccccc2)cc1 (configuration not stated),-15,2%,-22%,0%,-1,2%
Cc1ccc(NC(=O)C(=O)NCCN2CCN(Cc3ccc([N+](=O)[O-])cc3)CC2)cc1,-108*,2%,13%,7%,-82*,-8%

# Screening results (PubChem BioAssay)
